Sampled rows, rich in hits. Any-hit rate of the full collection: about 1.4%.
Rango-impB inh: prevents formation of the Rango-importin beta complex; Q14974; Rango CFP/YFP FRET sensor + importin beta, 45 min; Potency, µM (titrated, usually from 92.2 µM), for inactives: top-dose inhibition of complex formation; 340,000 tested, 0.031% active; AID 540263;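 note: potency is the fitted concentration of half-maximal effect; 0% = DMSO wells and 100% = buffer wells lacking importin beta; nearly all actives have a fitted effect of over 15% in size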
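Inhibition scored from the CFP 486 nm/YFP 530 nm FRET ratio 45 min after adding 0.125 microM importin beta to 50 nM Rango biosensor preincubated 5 min with compound (room temperature, PBS with DTT, Tween-20, BSA). No-importin wells as positive control.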
CCT modulator: modulators of cytosolic chaperonin (CCT/TRiC) activity; purified chaperonin ATPase assay, HTRF ADP detection, 30 min; AID 651819; 360,000 tested, 0.3% active; activity change, % (no concentration beside the values), hits read low; in the data active = activity change below about -30%; note: % is set by controls: 0 for no effect and ±100 for the full control effect
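TRiC (40 or 20 nM final, by batch activity) in 30 mM Tris pH 7.4, 100 mM KCl, 5 mM MgCl2, 1 mM DTT was treated with compound at 76 uM single dose, then 10 uM ATP, 30 min at 37 °C. ADP was read by HTRF Transcreener.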
KCNH2 3.1 block: inhibitors of human KCNH2 3.1 potassium channel isoform. 340,000 tested, 0.95% active. activity change, % (tested at about 1.8 µM). U2OS KCNH2 3.1, thallium flux FluxOr; hits give low values. AID 720553;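 active = maximum activity change below -70%; inconclusive = maximum activity change from -70% to -50%; inactive = maximum activity change above -50%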;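 note: thallium influx rate constant from kinetic fluorescence after stimulation buffer; % is set by controls: 0 for no effect and ±100 for the full control effect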
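Thallium flux via FluxOr fluorescence (Red40 quencher, 45 min loading) in U2OS cells virally expressing the KCNH2 3.1 isoform (1.77 x 10^8 /mL virus, overnight at 37 C). Rate constants from 2-min kinetic reads post-stimulation, normalised to positive and negative controls.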
MmCpn inh: blocks the Methanococcus maripaludis chaperonin Mm-Cpn; purified Mm-Cpn ATPase, ADP Transcreener TR-FRET; Potency, µM (series often up to 76.9 µM), for inactives: at the highest dose activity, negative = inhibition, hits mostly inhibitors; 330,000 tested, 0.031% active; AID 504842; active = well fitted inhibition curve with a large enough effect; inconclusive = small, poorly fitted or top-dose-only effect; note: potency is the fitted concentration of half-maximal effect; % is set by controls: 0 for no effect and ±100 for the full control effect; nearly all actives have a fitted effect of over 80% in size
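ATPase read-out: TR-FRET ADP immunoassay (anti-ADP Eu cryptate vs ADP-d2), ex 320 nm, em 590/665 nm; signal drops as ADP forms. Enzyme 25 nM, ATP 10 uM, 30 min at 37°C after 10 min compound preincubation.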
KCNH2 WT inh: inhibitors of human wildtype KCNH2 potassium channel | Q12809 | U2OS, BacMam KCNH2, thallium flux FluxOr; hits give low values | activity change, % at 1.84 µM | 340,000 tested, 0.37% active | AID 720551;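 active = maximum activity change below -70%; inconclusive = maximum activity change between -70% and -50%; inactive = maximum activity change above -50%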; note: % is set by controls: 0 for no effect and ±100 for the full control effect
Target sequence (Q12809 whole entry, looked up): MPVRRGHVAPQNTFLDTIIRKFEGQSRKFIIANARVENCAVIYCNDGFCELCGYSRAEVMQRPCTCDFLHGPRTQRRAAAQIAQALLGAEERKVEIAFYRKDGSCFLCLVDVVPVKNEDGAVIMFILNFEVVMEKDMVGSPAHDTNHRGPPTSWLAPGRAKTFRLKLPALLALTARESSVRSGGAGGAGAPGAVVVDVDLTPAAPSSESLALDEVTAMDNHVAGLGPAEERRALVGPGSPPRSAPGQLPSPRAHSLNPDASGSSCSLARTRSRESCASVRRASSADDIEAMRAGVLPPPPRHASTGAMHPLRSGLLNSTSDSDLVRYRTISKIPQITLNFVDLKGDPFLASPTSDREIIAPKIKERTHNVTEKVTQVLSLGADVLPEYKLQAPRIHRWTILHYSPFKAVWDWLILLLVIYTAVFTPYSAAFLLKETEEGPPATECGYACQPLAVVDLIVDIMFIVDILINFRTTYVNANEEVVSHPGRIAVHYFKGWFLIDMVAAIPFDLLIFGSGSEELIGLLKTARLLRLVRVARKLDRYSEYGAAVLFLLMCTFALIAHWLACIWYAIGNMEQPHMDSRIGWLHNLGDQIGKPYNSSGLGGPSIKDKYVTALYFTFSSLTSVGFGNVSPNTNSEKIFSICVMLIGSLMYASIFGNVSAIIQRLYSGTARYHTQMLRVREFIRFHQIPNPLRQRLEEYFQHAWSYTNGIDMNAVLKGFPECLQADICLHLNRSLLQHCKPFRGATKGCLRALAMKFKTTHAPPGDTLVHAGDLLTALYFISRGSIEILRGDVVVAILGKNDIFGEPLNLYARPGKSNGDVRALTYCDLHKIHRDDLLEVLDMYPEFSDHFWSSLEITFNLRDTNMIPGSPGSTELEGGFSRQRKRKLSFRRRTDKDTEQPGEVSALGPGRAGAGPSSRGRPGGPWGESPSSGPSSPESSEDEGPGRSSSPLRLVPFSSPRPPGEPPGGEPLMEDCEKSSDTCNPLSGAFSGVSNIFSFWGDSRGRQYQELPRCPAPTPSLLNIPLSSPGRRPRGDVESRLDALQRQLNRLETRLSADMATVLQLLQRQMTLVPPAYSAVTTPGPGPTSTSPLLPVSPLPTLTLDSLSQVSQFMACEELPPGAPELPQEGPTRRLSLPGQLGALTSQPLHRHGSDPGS
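U2OS cells were transduced with wild-type KCNH2 virus (2.03 x 10^8 / mL) for 4 h at room temperature, then cultured overnight at 37 C. Thallium flux was read with FluxOr dye. Rate constants were normalized to DMSO controls.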
Rango dissoc inh: inhibitors of RanGTP-induced Rango-importin beta complex dissociation; Potency, µM (titrated, usually from 46.1 µM), without a hit: top-dose activity change, negative = inhibition; 340,000 tested, 0.071% active; O95149+P62826; Biochemical FRET Rango-importin beta, RanGTP-induced dissociation; AID 540253; note: potency is the fitted concentration of half-maximal effect; % of control where 0% means no effect; nearly all actives have a fitted effect of over 45% in size
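Compounds sat 5 min at room temperature with 0.1 uM Rango biosensor plus 0.25 uM importin beta, then FRET pre-read. RanGTP-RCC1 (0.6 uM Ran, 2mM GTP, 0.2 uM RCC1) added for 45 min, and the CFP/YFP post-read measured blocked complex dissociation.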
Starred values were filed as active, the others as inactive; u = inconclusive; x = no result given; [ ] = dose if it differs, or a comment. Unless noted, calls come from the whole dose curve.

SMILES | Rango-impB inh | CCT modulator | KCNH2 3.1 block | MmCpn inh | KCNH2 WT inh | Rango dissoc inh
CCN(CC)C(=O)c1[nH]cnc1C(=O)N[C@@H](C)C(=O)OC(C)(C)C | -3.2% | -1.0 | x | x | x | 0.4%
Cc1cc(C)n(C(=O)C(C)N2C(=O)c3ccccc3C2=O)n1 (centres undefined) | 1.7% | -1.9 | 0.7 | -0.1% | 3.1 | -6.9%
Nc1ccc2c(c1)C(=O)c1ccc(N)cc1-2 | 2.9% | -61.8* | -9.9 | x | 3.5 | -3.2%
Cc1ccc(C(=O)NCCN2C3=NC[C@H](C(C)C)N3C[C@H]2Cc2ccc(O)cc2)cc1Br | -0.3% | 0.4 | -7.6 | x | 9.4 | 7.0%
CCC(C)(C)n1nnnc1C(c1ccc(F)cc1)N1CCN(C(=O)c2ccco2)CC1 (centres undefined) | -0.6% | -0.2 | 7.0 | 3.7% | 11.5 | 9.2%
CN1CCN(C2Cc3ccc(F)cc3Sc3cc(F)c(Cl)cc32)CC1 (centres undefined) | 5.0% | -2.9 | -87.6* | x | -40.7 | 1.0%
Cc1cccc(CN2C(=O)N/C(=C/c3cc(C)n(-c4cc(C)ccn4)c3C)C2=O)c1 | u | -1.4 | 2.8 | -4.2% | 1.4 | 13µM*[inhibitor]
Cc1cccc(NC(=O)C(C)OC(=O)CNC(=O)C2CCCCC2)c1 (centres undefined) | x | 0.4 | 7.0 | x | -143.6* | x
Cc1cc(=O)oc2cc(O)cc(OCc3ccccc3)c12 | u | 1.4 | 11.2 | x | 26.2 | 8.2µM*
CC(C)CC[n+]1ccn(-c2nc3ccccc3nc2[N-]S(=O)(=O)c2ccc(Cl)cc2)c1 | u | -1.9 | -21.2 | 1.8% | 17.7 | -23.9%
CCCc1ncc(C(O)c2ccccc2OC)n1C (centres undefined) | -0.1% | -0.7 | 7.0 | 1.9% | -201.1* | 5.1%
COc1ccc(C)cc1NC(=O)c1ccc(CN2CCN(c3ccccc3)CC2)cc1 | -0.9% | -1.7 | -104.1* | u | -30.5 | -2.6%
CN(C)S(=O)(=O)Nc1cccc(-c2cn3c(n2)SCC3)c1 | -2.0% | -21.1 | -106.3* | 1.2% | 31.8 | -8.9%
CCOC(=O)C1(Cc2cccc(OC)c2)CCN(Cc2cccc(O)c2)CC1 | -1.8% | -6.1 | -23.9 | -2.2% | 5.0 | -10.7%
CN1CCN(C2Cc3ccccc3Sc3ccc(Cl)cc32)CC1 (centres undefined) | -1.0% | -1.7 | u | 0.8% | 11.4 | -3.8%
N=c1n(CCN2CCCC2)c2ccccc2n1CC(O)c1ccc(Cl)c(Cl)c1 (centres undefined) | 2.0% | 0.9 | -84.3* | 3.6% | x | 34.8%
Cc1ccc(NC(=O)c2ncn(CCCN(CCCn3cnc(C(=O)Nc4ccc(C)c(C)c4)n3)Cc3ccc4[nH]ccc4c3)n2)cc1C | 0.6% | -0.8 | -77.1* | x | -90.6* | 6.6%
CCOC(=O)c1sc(=NC(=O)c2ccc(OC(C)C)cc2)n(C)c1C | 0.1% | -33.8* | -31.0 | -26.1% | -16.5 | -0.4%
CC(C)N(C(=O)[C@H]1C[C@H](CC(=O)NC(C)(C)C)C(=O)N2CCc3c([nH]c4cc(-c5ccco5)ccc34)[C@]12C)C(C)C | u | -41.5* | 1.2 | -1.7% | -6.6 | -13.4%
Cc1ccc(NC(=S)NCCN(C2CCCCC2)C2CCCC2)cc1C | -0.1% | -1.8 | -33.5 | 2.0% | 11.4 | 0.3%
O=C(NCCOC(=O)c1ccc(C(=O)OCCNC(=O)c2cccnc2)s1)c1cccnc1 | 7.3% | -55.8* | -0.7 | -0.3% | 16.2 | -6.5%
O=C(c1cc2cc(F)ccc2[nH]1)N(Cc1cccnc1)CC1CCCN(C2CCCCC2)C1 (centres undefined) | 0.2% | -0.2 | -108.9* | -1.1% | -25.2 | -0.9%
CCCN(CCC)CCCNC(=S)Nc1ccc2nc(N3CCN(C)CC3)cc(C)c2c1 | 3.5% | -2.8 | -108.8* | -0.1% | 14.9 | -5.2%
COc1ccc(-c2ccc(-c3noc(-c4ccccc4C)n3)c(OC)n2)cc1 | u | -0.8 | x | -19.0% | -1.9 | 6.51µM*[inhibitor]
O=C1c2ccccc2C(=O)N1CSc1nnc(Nc2ccccc2)s1 | 0.9% | -2.2 | -105.0* | -1.4% | -1.2 | 0.9%
CCOc1ccc(C2/C(=C(/O)c3ccc(Cl)cc3)C(=O)C(=O)N2CCCN(C)C)cc1OC (centres undefined) | x | x | x | 0.5% | x | x
CCN(C(=O)COC(=O)c1ccccc1Cc1ccccc1)c1c(N)n(Cc2ccccc2)c(=O)[nH]c1=O | -3.9% | -0.3 | 4.8 | x | -0.2 | -11.0%
